# Most compounds without a hit are left out; they make up all but 19% or so of the library.
# HT1080 IDH1KD tx = qHTS for induction of synthetic lethality in tumor cells producing 2HG: qHTS for the HT-1080-IDH1KD cell line; HT-1080 IDH1 knockdown viability, ATP luminescence, 48 h; Potency, µM (titrated, usually from 46.1 µM), for inactives: top-dose activity, negative = toxicity, actives largely listed as cytotoxic; 2% of 360,000 active; AID 686971, 2013;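 note: potency is the fitted concentration of half-maximal effect; 0% = DMSO wells and -100% = cell-free medium wells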
#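 Assay cells: HT-1080 with IDH1 knockdown, 750 per well, RPMI/5% FBS. Exposure: 48 h at 37 °C following 2 h pre-incubation. Read: CellTiter-Glo luminescence; fitted concentration-response, curve class assigned.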
# HT1080-NT tox = qHTS for induction of synthetic lethality in tumor cells producing 2HG: qHTS for the HT-1080-NT fibrosarcoma cell line; HT-1080-NT fibrosarcoma viability, CellTiter-Glo ATP luminescence, 48 h; Potency, µM (top dose mostly 46.1 µM), without a hit: at the top dose activity, negative = less viability, actives largely listed as cytotoxic; 1.6% of 360,000 active;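 note: NT is the 2HG producing partner of a matched IDH1 knockdown line; potency is the fitted concentration of half-maximal effect; 0% = DMSO-treated cells and -100% = media-only wells without cells; nearly all actives have a fitted effect of over 55% in size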
#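 Compounds were tested in concentration-response format on HT-1080-NT cells for 48 hours at 37 degrees C. Cell viability came from CellTiter-Glo luminescence; curves were classified by r2, response magnitude and activity.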
# IL1B secr inh = qHTS for Inhibitors of Inflammasome Signaling: IL-1-beta AlphaLISA Primary Screen; AID 743279, 2014; activity change, % at 57.5 µM; 4.7% of 360,000 active; THP-1 LPS/ATP IL-1B secretion, AlphaLISA, 16 h; hits give low values; in the data active = activity change below about -50%; inconclusive = mostly about -30% to -49%
#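 THP-1 cells pretreated 1 hr with compounds (up to 57.5 uM final), then stimulated with LPS (250 ng/mL final) plus ATP (1.25 mM final); secreted IL-1B measured by AlphaLISA after 16 hr, decreased signal indicating inhibition.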
# TDP1 cell noCPT = qHTS for Inhibitors of human tyrosyl-DNA phosphodiesterase 1 (TDP1): qHTS in cells in absence of CPT | DT40 Tdp1-/- hTDP1 cells, no CPT, ATP luminescence, 48 h | Potency, µM (titrated, usually from 46.2 µM), for inactives: top-dose activity change, negative = growth inhibition, most hits filed as inhibitors | 15% of 420,000 active; note: potency is the fitted concentration of half-maximal effect; nearly all actives have a fitted effect of over 55% in size
#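 Growth of hTDP1-complemented DT40 Tdp1-knockout cells is measured by ATP luminescence after at least 48 hr compound exposure at 37 °C, with DMSO substituting for the 20 nM CPT used in the parallel screen.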
# TDP1 cell CPT = qHTS for Inhibitors of human tyrosyl-DNA phosphodiesterase 1 (TDP1): qHTS in cells in presence of CPT; chicken DT40 Tdp1-/-;hTDP1 cells + 20 nM CPT, ATP luminescence, 48 h; Potency, µM (doses to about 46.2 µM), inactives show at the highest dose activity change, negative = growth inhibition, actives largely listed as inhibitors; 12% of 420,000 active; note: potency is the fitted concentration of half-maximal effect; nearly all actives have a fitted effect of over 55% in size
#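 Chicken DT40 Tdp1-/- cells stably complemented with human TDP1 were seeded at 400 cells/well in medium containing 20 nM camptothecin, exposed to pin-transferred compounds, and grown at 37 °C for at least 48 hr. Viability was read as ATP luminescence.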
# * hit, by the source's call; ? = inconclusive; . = no result given; ! = repeats disagree; [ ] = another dose, or the depositor's remark. Unless noted, calls come from the whole dose curve; as a rule, active = well fitted curve in the direction sought with a large enough effect; inconclusive = small, poorly fitted or top-dose-only effect, or another doubt; inactive = no such curve, though single readings can be large; an effect the other way counts as inactive or inconclusive. Unless noted, % is set by controls: 0 for no effect and ±100 for the full control effect.
SMILES,HT1080 IDH1KD tx,HT1080-NT tox,IL1B secr inh,TDP1 cell noCPT,TDP1 cell CPT
COc1ccc(-c2cc(=O)c3c(O)cc(O)cc3o2)cc1,-26%,-3%,?,24µM*,?
CCOC(=O)N1CCc2c(sc3c2c(=O)n(-c2ccc(Cl)cc2)c(=O)n3CC(C)C)C1,.,.,.,-3%,-13%
O=C(CSc1ncc(-c2ccc(F)cc2)n1Cc1ccco1)Nc1ccc2c(c1)OCO2,-26%,-18%,-64*,?,29µM*
CN(C(=O)COc1ncnc2ccc(Br)cc12)C1CCCCC1,-1%,-1%,-1,-3%,-4%
O=C(c1cc(C2CC2)nn1-c1ccccc1)N1CCN(Cc2ccc(Cl)cc2)CC1,-6%,-28%,-17,12µM*,18µM*
O=C(O)c1cn(CCOc2ccccc2Cl)c2ccccc12,18%,13%,11,0%,30%
C=C(C(=O)c1ccccc1)C(C(=C)C(=O)c1ccccc1)c1ccc(OC)cc1,-6%,4%,-61*,5.2µM*,10µM*
CCCC#Cc1cnc2c(c1)C(=O)N([C@H](C)CO)C[C@@H](C)[C@H](CN(C)S(=O)(=O)c1cccc(OC)c1)O2,-6%,-1%,?,10µM*,?
C=CC[C@]12C=C(OC)C(=O)C(OC)=C1O[C@@H](c1ccc3c(c1)OCO3)[C@H]2C,1%,-3%,-8,-9%,-10%
Cc1ccccc1C(=O)N(Cc1sccc1C)C1CCS(=O)(=O)C1 (stereo unspecified),.,.,.,-13%,5%
c1ccc(-c2nc3cc4ccccc4cc3[nH]2)nc1,?,?,-95*,?,?
Cc1onc(-c2c(F)cccc2Cl)c1C(=O)NC1CCSC1=O (stereo unspecified),7%,11%,9,-9%,-3%
CNc1cc(C(=O)O)nc2ccccc12,.,.,.,1.1µM*,0.89µM*
Cc1ccc2nc(N(CCCN(C)C)C(=O)COc3ccc(Cl)cc3)sc2c1,5%,2%,-28,21µM*,?
O=C(N/N=C/c1ccc(-c2cccc([N+](=O)[O-])c2)o1)[C@H]1C[C@@H]1c1ccccc1,-2%,4%,-20,16µM*,29µM*
Cc1cc(C(=O)O)cc(S(=O)(=O)NNC(=O)c2cccs2)c1C,-5%,-1%,-6,30%,-14%
CC1=C2C(CCS2(=O)=O)CC2(C1)C(=O)OC(C)(C)OC2=O (stereo unspecified),19%,24%,22,-9%,10%
Cc1ccnc(NC(=O)c2ccc([N+](=O)[O-])s2)c1,?,?,-11,?,16µM*
CCCC(=O)Nc1cc(C(=O)O)ccc1Sc1ccc(C)cc1,1%,-5%,-4,3%,-2%
CCOC(=O)c1cc(CC)sc1NC(=O)CN1C(=O)C(=O)N(CC(C)C)C1=O,15%,7%,2,-26%,1%
CCOC(=O)c1ccc(NC(=O)Cc2coc3cc(C)cc(C)c23)cc1,.,.,.,18µM*,?
c1ccc2c(c1)[nH]c1c(N3CCSCC3)ncnc12,-29%,-21%,-8,18µM*,?
COc1ccc(N2CCN(Cc3nc4c(c(=O)n(C)c(=O)n4C)n3C(C)C)CC2)cc1,.,.,.,0.65µM*,1µM*
Clc1nnc(Cl)c2c1ncn2Cc1ccccc1,4%,0%,6,?,-5%
O=C(Cn1c(=O)n2ncnc2c2c3c(sc21)CCCC3)c1ccccc1,-2%,4%,-4,?,23µM*
SMILES,HT1080 IDH1KD tx,HT1080-NT tox,IL1B secr inh,TDP1 cell noCPT,TDP1 cell CPT
O=C1Nc2c(Cl)cccc2C1=O,?,?,104,23µM*,15µM*
COc1ccc(C(=O)COC(=O)CCS(=O)(=O)c2ccc(C)cc2)c(OC)c1,5%,8%,14,5%,1%
O=C(/C=C\c1ccco1)Nc1cc([N+](=O)[O-])ccc1F,?,1.5µM*,22,1.6µM*,2.1µM*
COc1cc(C2Nc3cccc4cccc(c34)N2)cc(OC)c1O,?,?,-90*,?,18µM*
NC(=O)c1c(NC(=O)c2ccccc2F)sc2c1CCCC2,1%,11%,-3,?,-1%
COCCNC(=O)c1ccc(CSCc2cccc(Cl)c2)o1,6%,-1%,-11,?,?
CN(C)/C=C/C(=O)c1ccc(F)cc1F,-3%,0%,10,-15%,-4%
CCCOc1ccc(C(=O)NC(=S)NNC(=O)c2c(-c3ccccc3)noc2C)cc1,?,?,74,?,23µM*
COc1cc2c(cc1OC)C1CCN3C(=O)CCC3N1CC2 (stereo unspecified),8%,3%,1,?,?
CCOC(=O)c1sc(N)c(C(=O)OC)c1C,19%,26%,1,-5%,-1%
COc1ccc(CNC(=O)c2cc3cc(OC)ccc3oc2=O)cc1,?,-25%,15,12µM*,18µM*
O=C(NCCC1=CCCCC1)c1c(O)nc2ccccn2c1=O,-25%,?,57,15µM*,12µM*
O=C(Nc1cccc(Cl)c1)NC1CCS(=O)(=O)C1 (stereo unspecified),20%,7%,3,10%,4%
Cc1noc(C)c1S(=O)(=O)N1CCC(C(=O)NC2CCN(Cc3ccccc3)CC2)CC1,?,-12%,-7,11µM*,?
NC(=O)C1CCN(c2oc(-c3ccc(F)cc3)nc2S(=O)(=O)c2ccccc2)CC1,-9%,-9%,-2,?,?
CCCCNC(=O)C1CCCN(S(=O)(=O)c2c(C)noc2/C=C/c2cccs2)C1 (stereo unspecified),9%,-7%,?,13µM*,?
Cn1c(SCc2ccc(Br)cc2)nnc1-c1ccccn1,7%,19%,?,?,?
Cc1ccc(N(Cc2ccccc2)C(=O)c2cccc(F)c2)cc1,-12%,-15%,-61*,?,?
COCCNC(=S)N/N=C(\C)c1ccc2cc(OC)ccc2c1,-25%,-15%,-88*,26µM*,13µM*
CC(OC(=O)c1ccc2c(c1)NC(=O)CS2)C(=O)c1ccc(F)cc1 (stereo unspecified),-7%,-16%,-56*,-19%,-9%
COc1ccc(CCNC(=O)c2coc(=O)c(Br)c2)cc1,?,?,0,1.3µM*,0.65µM*

# High-throughput results from PubChem.
